Results as given in PubChem BioAssay AID1942 (Johns Hopkins Ion Channel Center, 2009).
The campaign covered roughly 2,400 compounds. About 580 (24%) were called active.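 Rule for the calls: active = activity change at or above the mean plus 3 SD of buffer wells without dofetilide, per plate; inactive = the rest.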 The list is a sample of the results.

Each compound was assayed against Potassium voltage-gated channel subfamily KQT member 2 (Rattus norvegicus) (UniProt O88943) (assay: KCNQ2 potentiation in CHO cells – cell-based, FluxOR thallium flux, counter-screen for hERG block protector project, confirmation (AID 1942;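 note: normalized value minus buffer-control mean plus three SD of buffer wells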)). Details: FluxOR thallium flux fluorescence, at 10 µM, active compounds read high.
Potassium voltage-gated channel subfamily KQT member 2 (Rattus norvegicus), sequence (O88943 whole entry, looked up): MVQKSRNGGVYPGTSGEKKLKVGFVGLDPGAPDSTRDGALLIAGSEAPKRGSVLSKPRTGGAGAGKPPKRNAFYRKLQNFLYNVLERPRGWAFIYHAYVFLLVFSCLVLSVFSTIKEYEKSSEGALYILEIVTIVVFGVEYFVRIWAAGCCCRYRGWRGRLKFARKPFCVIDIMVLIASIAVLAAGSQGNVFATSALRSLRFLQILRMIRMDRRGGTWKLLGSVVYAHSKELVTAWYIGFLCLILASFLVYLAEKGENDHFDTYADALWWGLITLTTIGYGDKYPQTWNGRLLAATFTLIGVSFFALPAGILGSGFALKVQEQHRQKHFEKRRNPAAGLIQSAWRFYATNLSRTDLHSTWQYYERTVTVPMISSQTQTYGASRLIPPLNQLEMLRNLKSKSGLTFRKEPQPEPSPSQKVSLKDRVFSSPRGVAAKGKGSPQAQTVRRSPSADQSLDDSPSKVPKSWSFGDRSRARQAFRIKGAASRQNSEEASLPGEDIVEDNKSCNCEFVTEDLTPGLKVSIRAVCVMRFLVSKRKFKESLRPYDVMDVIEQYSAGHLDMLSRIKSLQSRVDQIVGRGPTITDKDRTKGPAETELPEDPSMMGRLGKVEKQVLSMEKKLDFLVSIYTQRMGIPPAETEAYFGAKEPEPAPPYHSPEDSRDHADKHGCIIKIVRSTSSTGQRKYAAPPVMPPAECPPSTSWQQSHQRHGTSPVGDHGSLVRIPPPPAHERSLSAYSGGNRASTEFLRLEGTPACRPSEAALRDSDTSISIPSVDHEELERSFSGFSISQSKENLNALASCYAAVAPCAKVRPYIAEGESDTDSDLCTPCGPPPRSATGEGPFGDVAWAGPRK
CCCCn1nnc(NC(=O)Cc2ccc(Cl)cc2)n1 was tested, and the activity change, less the hit threshold was -11.7% (inactive). CC[C@@H](C(=O)[C@@H](C)[C@@H](O)[C@H](C)CCc1ccc(C)c(O)c1C(=O)O)[C@H]1O[C@](CC)([C@H]2CC[C@](O)(CC)[C@H](C)O2)C[C@@H]1C was tested, and the activity change, less the hit threshold was 155% (active). With Cc1ccc(C(=O)Sc2cccccc2=O)cc1 the activity change, less the hit threshold was 78.4% (active). For Oc1c(N=NC(=S)Nc2ccccc2F)c2ccccc2n1Cc1ccccc1F, the activity change, less the hit threshold was -12.8% (inactive). COc1cccc(OC)c1C(=O)NC(=S)N1CCN(c2ccc(C(F)(F)F)cc2[N+](=O)[O-])CC1 was tested, and the activity change, less the hit threshold was -33.8% (inactive). In the case of COc1ccc(-c2nn(-c3ccccc3)cc2C(=O)Nc2cccc(C(=O)O)c2)cc1[N+](=O)[O-], the activity change, less the hit threshold is reported as -18.7% (inactive). For CCCOC(=S)NC(=O)c1sc2ccccc2c1Cl, the activity change, less the hit threshold was 10% (active). Nc1ncnc(NC2CCS(=O)(=O)C2)c1[N+](=O)[O-] (centres undefined) was tested, and the activity change, less the hit threshold was -11.2% (inactive). With O=c1[nH]n2c(=O)c3c([nH]c2c1N=Nc1ccccc1)CCC3 the activity change, less the hit threshold was -11.6% (inactive). For O=C(CCN1C(=O)/C(=C\C=C\c2ccccc2)SC1=S)Nc1ccc(C(=O)O)cc1, the activity change, less the hit threshold was -12.3% (inactive). With CC(C)(C)NC(=O)C(=O)NNC(=O)COc1ccc(Br)cc1 the activity change, less the hit threshold was 41.1% (active). For Cc1ccc(C(=O)NNc2cc(N3CCCC3)nc(N3CCCC3)n2)cc1, the activity change, less the hit threshold was 16.1% (active). With CCOc1c(OC)ccc2c3c(c(=O)oc12)CCCC3 the activity change, less the hit threshold was -8.2% (inactive). In the case of CC(=O)Nc1ccccc1C(=O)C(=O)Nc1ccc(Cl)cc1, the activity change, less the hit threshold is reported as -18.3% (inactive). With O=C(O)CN1C(=O)c2ccc(Oc3ccc4c(c3)C(=O)N(CC(=O)O)C4=O)cc2C1=O the activity change, less the hit threshold was -11.1% (inactive). In the case of O=C(OCc1ccccc1)C1=NNC2C(=O)N(c3ccc(Br)cc3)C(=O)C12 (centres undefined), the activity change, less the hit threshold is reported as -11.1% (inactive). For Fc1ccc(N2CCN(c3ccc4c(C(F)(F)F)cc(C(F)(F)F)nc4n3)CC2)cc1, the activity change, less the hit threshold was -19.8% (inactive). COc1ccc(N2CCN(S(=O)(=O)c3ccc(Br)s3)CC2)cc1 was tested, and the activity change, less the hit threshold was -14.9% (inactive). Cc1ccccc1NC(=O)CSc1ccsc1[N+](=O)[O-] was tested, and the activity change, less the hit threshold was -24.3% (inactive). For COc1ccc(NC(=O)CN2C(=O)S/C(=C/c3cccn3-c3ccc(C(=O)O)cc3)C2=O)cc1, the activity change, less the hit threshold was -22.6% (inactive). O=c1c2cc(Cl)ccc2nc(-c2ccc(Cl)c(Cl)c2)n1O was tested, and the activity change, less the hit threshold was 127% (active). For COC(=O)Cn1c(=NC(=O)c2sc3ccccc3c2Cl)sc2cc(S(N)(=O)=O)ccc21, the activity change, less the hit threshold was -18.9% (inactive). CC(C)(C)n1nnnc1C(c1cccs1)N1CCN(Cc2ccccc2)CC1 (centres undefined) was tested, and the activity change, less the hit threshold was -11.7% (inactive). O=C(CCCOc1ccc(Cl)cc1Cl)Nc1ccccc1C(=O)O was tested, and the activity change, less the hit threshold was -39.2% (inactive). COc1ccc(NC(=S)NC(=O)c2csnn2)cc1 was tested, and the activity change, less the hit threshold was 52.2% (active). With CCOC(=O)/C(C)=N/NC(=O)c1cccc([N+](=O)[O-])c1 the activity change, less the hit threshold was 5.2% (active). For COCC(=O)Nc1cc(C)cn(Cc2c(F)cccc2Cl)c1=O, the activity change, less the hit threshold was -15.1% (inactive). In the case of O=C(O)/C=C/C(=O)Nc1ccc(OC(F)(F)F)cc1, the activity change, less the hit threshold is reported as -10.2% (inactive). CCOc1ccc(N(CC)C(=O)COc2cc(=O)n(C)c3ccccc23)cc1 was tested, and the activity change, less the hit threshold was -27% (inactive). In the case of CS(=O)(=O)Nc1cccc(-c2cn3ccccc3n2)c1, the activity change, less the hit threshold is reported as -6.5% (inactive). N#Cc1ccc(-c2nc3ccc(Br)cc3c(=O)n2O)cc1 was tested, and the activity change, less the hit threshold was 17.3% (active). With O=C(COc1ccc(Cl)cc1)NNC(=O)C(=O)NC1CCCCC1 the activity change, less the hit threshold was -11.2% (inactive). With CSc1ccc(S(=O)(=O)N2CCC(C(=O)Nc3ccccc3C(F)(F)F)CC2)cc1 the activity change, less the hit threshold was -14.7% (inactive). For O=[N+]([O-])c1cccc(NC(=S)Nc2nc(-c3ccccc3Cl)cs2)c1, the activity change, less the hit threshold was -7.3% (inactive). In the case of O=C(COc1nsnc1N1CCOCC1)Nc1ccc(Cl)cc1, the activity change, less the hit threshold is reported as -17.5% (inactive). In the case of CC(C)Oc1cccc(C(=O)N2CCCC2)c1, the activity change, less the hit threshold is reported as -14% (inactive). For O=C(CC1NC(=O)NC1=O)Nc1ccccc1 (centres undefined), the activity change, less the hit threshold was -21.4% (inactive). With Cc1nn(C(=O)CNC(=O)c2ccccc2)c(C)c1C the activity change, less the hit threshold was 17.2% (active). With CCOC(=O)NC(=S)Nc1ccc(C(C)(C)C)cc1 the activity change, less the hit threshold was 1% (active). For CCOc1ccc(NC(=O)c2ccc3c(c2)CCN3S(C)(=O)=O)cc1, the activity change, less the hit threshold was -27.8% (inactive). With FC(F)c1nnc2c(Cl)cc(C(F)(F)F)cn12 the activity change, less the hit threshold was -8% (inactive). For O=C(NC(=S)Nc1ccccc1N1CCCC1)c1ccc(-c2cccc([N+](=O)[O-])c2)o1, the activity change, less the hit threshold was -10.1% (inactive). In the case of CC(C)c1ccc(CNc2nc3nc4c(c(=O)n3[nH]2)CCC4)cc1, the activity change, less the hit threshold is reported as 0.8% (active). In the case of Cc1nn(-c2ccccc2)c(N2CCCC2)c1/C=N/O, the activity change, less the hit threshold is reported as -13.5% (inactive). In the case of COc1ccc(C(=O)CC(=O)C(=O)Nc2ccc(C)c(Cl)c2)cc1, the activity change, less the hit threshold is reported as -9% (inactive). Cc1c(C)c2ccc(OCC(=O)N[C@@H](Cc3ccccc3)C(=O)O)cc2oc1=O was tested, and the activity change, less the hit threshold was -10% (inactive). With CCOC(=O)c1c(C)cccc1OCC(N)=O the activity change, less the hit threshold was -12.7% (inactive). In the case of Cc1cc(C)cc(NC(=O)CSc2nnc(CN3CCOCC3)n2C)c1, the activity change, less the hit threshold is reported as 27.2% (active). Cc1cccc(C(=O)NNC(=S)NC(=O)c2ccccc2)c1 was tested, and the activity change, less the hit threshold was -4.5% (inactive). With CCOc1ccc(NC(=O)CSc2nc3nc(C)cc(C)n3n2)cc1 the activity change, less the hit threshold was -14.8% (inactive). With O=C(NC(=S)Nc1ccc(N2CCCCC2)cc1)c1ccco1 the activity change, less the hit threshold was 45.9% (active). With O=C(NC(=S)Nc1ccccc1)c1cncc(C#Cc2ccccc2)c1 the activity change, less the hit threshold was -13% (inactive). For O=C(Nc1ccccc1C(=O)O)c1cccc(NC(=O)c2ccccc2Br)c1, the activity change, less the hit threshold was -16% (inactive). For COc1cc(OC)cc(C(=O)O/N=C(\N)c2cccc(C)c2)c1, the activity change, less the hit threshold was -9.7% (inactive). In the case of O=C(N/N=C/c1ccc(OC(F)F)cc1)C1=COCCO1, the activity change, less the hit threshold is reported as -10.9% (inactive). In the case of COc1ccc(CCNC(=O)c2cc3ccccc3oc2=O)cc1, the activity change, less the hit threshold is reported as -29% (inactive). For COc1ccccc1NC(=S)NC(=O)c1ccc(-c2ccc(Cl)cc2)o1, the activity change, less the hit threshold was -6.4% (inactive). With COCCNC(=O)CN(C(=O)c1ccc(N2CCCC2)nc1)c1ccccc1 the activity change, less the hit threshold was -18.5% (inactive). O=C(NC(=S)Nc1cccc(C(F)(F)F)c1)c1csnn1 was tested, and the activity change, less the hit threshold was 115% (active). COc1ccccc1-n1cnc2cc(NS(=O)(=O)c3ccc(Br)cc3)ccc21 was tested, and the activity change, less the hit threshold was -25.5% (inactive). For O=C(Cn1c(=O)c2cccn2c2ccccc21)NCCc1ccc(Cl)cc1, the activity change, less the hit threshold was -34.9% (inactive). In the case of CCCNS(=O)(=O)c1ccc(OCC(=O)Nc2ccc3c(c2)OCCO3)cc1, the activity change, less the hit threshold is reported as -11.5% (inactive). In the case of CNC(=O)COC(=O)c1cccc(S(=O)(=O)N2CCN(c3ccc(F)cc3)CC2)c1, the activity change, less the hit threshold is reported as -11.1% (inactive). In the case of CC1CCN(c2ccc3c(c2)S(=O)(=O)c2ccccc2C3=O)CC1, the activity change, less the hit threshold is reported as -25.4% (inactive). For O=C(Nc1cccc2[nH]ncc12)c1ccc(F)cc1, the activity change, less the hit threshold was -24.7% (inactive). O=C(O)c1ccccc1NC(=O)C1CCN(S(=O)(=O)c2cccc3nsnc23)CC1 was tested, and the activity change, less the hit threshold was -7% (inactive). For Cc1cc(=O)oc(C)c1C(=O)NCCC(C)C, the activity change, less the hit threshold was -6.2% (inactive). With CCC(C)(C)NC(=O)c1ccc(Sc2nncn2C)c([N+](=O)[O-])c1 the activity change, less the hit threshold was -20.1% (inactive). With CSc1ccc(/C=N/NC(=O)c2cccs2)cc1 the activity change, less the hit threshold was -22.9% (inactive). O=C1CSC(=S)N1/N=C/c1cc(Br)ccc1O was tested, and the activity change, less the hit threshold was -6.3% (inactive). In the case of Cc1ccc(CC23CN4CCN(CC(C4)C2O)C3)c(C)c1 (centres undefined), the activity change, less the hit threshold is reported as -8.4% (inactive). With COc1cccc(C=Nc2cc(C)cc(C)c2)c1O the activity change, less the hit threshold was 10% (active). O=C1C(=Cc2cccn2-c2ccc(O)cc2)C(=O)c2ccccc21 was tested, and the activity change, less the hit threshold was -25.6% (inactive). CC(CCc1ccccc1)NC(=S)NC(=O)c1ccco1 (centres undefined) was tested, and the activity change, less the hit threshold was 15.2% (active). In the case of COc1ccc(/C=C/C(=O)Nc2ccccc2C(=O)O)cc1OC, the activity change, less the hit threshold is reported as 4.9% (active). CCOc1nc(-c2ccccc2)ccc1-c1noc(COC)n1 was tested, and the activity change, less the hit threshold was -13.5% (inactive). For Cc1cc2ccccn2c1C(=S)NC(=O)c1ccccc1, the activity change, less the hit threshold was 40.3% (active). Cc1ccc(Nc2nc(-c3cccs3)cs2)nc1 was tested, and the activity change, less the hit threshold was -16.1% (inactive). With COc1cc(C(=O)NCCNc2nc3cc(C)ccc3cc2C#N)cc(OC)c1OC the activity change, less the hit threshold was -18.4% (inactive). For O=C(NC(C(=O)c1ccccc1)n1cnccc1=O)c1ccccc1 (centres undefined), the activity change, less the hit threshold was -8.7% (inactive). For Cc1ccc(-c2csc(=S)[nH]2)cc1, the activity change, less the hit threshold was 83.7% (active). With Cc1cc2[nH]c(=O)c(=O)[nH]c2cc1S(=O)(=O)N1CCN(c2cccc(C)c2C)CC1 the activity change, less the hit threshold was -10.5% (inactive). N#Cc1cccc(NC(=O)c2nc(-c3ccccc3)n(-c3ccccc3)n2)c1 was tested, and the activity change, less the hit threshold was -22.3% (inactive). With COCCCn1c(=S)[nH]c2sc3c(c2c1=O)CCCC3 the activity change, less the hit threshold was 40.5% (active). In the case of CCOC(=O)C1CCN(S(=O)(=O)c2cccc3nonc23)CC1, the activity change, less the hit threshold is reported as -11.1% (inactive). With COC(=O)C(C)Sc1nnc(Cc2cc(=O)[nH]c(=O)[nH]2)n1-c1cccc(OC)c1 (centres undefined) the activity change, less the hit threshold was -15.6% (inactive). In the case of Cc1c(/C=C2\SC(=O)N(CC(=O)Nc3ccc4c(c3)OCO4)C2=O)c2ccccc2n1C, the activity change, less the hit threshold is reported as -15.7% (inactive). Cn1ccnc1C(O)c1cccc(OCc2ccccc2)c1 (centres undefined) was tested, and the activity change, less the hit threshold was -25.3% (inactive). For Cc1cc(SCC(=O)c2cccc([N+](=O)[O-])c2)nc(=O)[nH]1, the activity change, less the hit threshold was -15.5% (inactive). With Cc1ccc(OC(=O)c2ccc(Br)o2)cc1 the activity change, less the hit threshold was 46.8% (active). For CCN(CC)S(=O)(=O)c1ccc2[nH]c(=O)cc(C(=O)Nc3cccc(C(C)=O)c3)c2c1, the activity change, less the hit threshold was -14.9% (inactive). With COc1cccc([C@@H]2Oc3ccc(OC)cc3C(=O)[C@H]2OC(=O)NCc2ccc3c(c2)OCO3)c1 the activity change, less the hit threshold was -12.3% (inactive). With O=C(NCc1cccnc1)c1ccc(NS(=O)(=O)c2ccc(F)cc2)cc1 the activity change, less the hit threshold was -4.9% (inactive). O=C(Nc1ccccc1C(=O)O)c1cccc(NC(=O)c2ccco2)c1 was tested, and the activity change, less the hit threshold was -3.3% (inactive). O=C(NC(=S)N1CCN(Cc2ccc3c(c2)OCO3)CC1)c1cccc(Br)c1 was tested, and the activity change, less the hit threshold was 46.4% (active). In the case of O=C(c1n[nH]c2c1CCCC2)n1ccnc1, the activity change, less the hit threshold is reported as -12.7% (inactive). In the case of O=C(Cn1nc(-c2ccccc2)c2ccccc2c1=O)Nc1ccc(O)cc1, the activity change, less the hit threshold is reported as -25.7% (inactive). For Cc1ccccc1NC1=NC(=S)N(c2ccccc2)C12CCCCC2, the activity change, less the hit threshold was 11.4% (active). COc1ccc(C(=O)NC(=S)N(Cc2ccccc2)Cc2ccccc2)cc1 was tested, and the activity change, less the hit threshold was 28.4% (active).
